Results filed as inconclusive are left out. Active and inactive are the calls of the source. The call rests on the fitted dose curve; in most records, active means well fitted curve in the direction sought with a large enough effect; inconclusive means small, poorly fitted or top-dose-only effect, or another doubt; inactive means no such curve, though single readings can be large; an effect the other way counts as inactive or inconclusive.
Legend:
[1] = target: Rap guanine nucleotide exchange factor 3 (Homo sapiens) (UniProt O95398); assay: Confirmatory qHTS for agonist of cAMP-regulated guanine nucleotide exchange factor 3 (EPAC1) (AID 1645881);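 further: EPAC1 catalysed release of BODIPY-GDP from Rap1B seen as fluorescence loss; 100% = effect of cAMP agonist control; nearly all actives have a fitted effect of over 75% in size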
Rap guanine nucleotide exchange factor 3 (Homo sapiens), sequence (O95398 whole entry, looked up): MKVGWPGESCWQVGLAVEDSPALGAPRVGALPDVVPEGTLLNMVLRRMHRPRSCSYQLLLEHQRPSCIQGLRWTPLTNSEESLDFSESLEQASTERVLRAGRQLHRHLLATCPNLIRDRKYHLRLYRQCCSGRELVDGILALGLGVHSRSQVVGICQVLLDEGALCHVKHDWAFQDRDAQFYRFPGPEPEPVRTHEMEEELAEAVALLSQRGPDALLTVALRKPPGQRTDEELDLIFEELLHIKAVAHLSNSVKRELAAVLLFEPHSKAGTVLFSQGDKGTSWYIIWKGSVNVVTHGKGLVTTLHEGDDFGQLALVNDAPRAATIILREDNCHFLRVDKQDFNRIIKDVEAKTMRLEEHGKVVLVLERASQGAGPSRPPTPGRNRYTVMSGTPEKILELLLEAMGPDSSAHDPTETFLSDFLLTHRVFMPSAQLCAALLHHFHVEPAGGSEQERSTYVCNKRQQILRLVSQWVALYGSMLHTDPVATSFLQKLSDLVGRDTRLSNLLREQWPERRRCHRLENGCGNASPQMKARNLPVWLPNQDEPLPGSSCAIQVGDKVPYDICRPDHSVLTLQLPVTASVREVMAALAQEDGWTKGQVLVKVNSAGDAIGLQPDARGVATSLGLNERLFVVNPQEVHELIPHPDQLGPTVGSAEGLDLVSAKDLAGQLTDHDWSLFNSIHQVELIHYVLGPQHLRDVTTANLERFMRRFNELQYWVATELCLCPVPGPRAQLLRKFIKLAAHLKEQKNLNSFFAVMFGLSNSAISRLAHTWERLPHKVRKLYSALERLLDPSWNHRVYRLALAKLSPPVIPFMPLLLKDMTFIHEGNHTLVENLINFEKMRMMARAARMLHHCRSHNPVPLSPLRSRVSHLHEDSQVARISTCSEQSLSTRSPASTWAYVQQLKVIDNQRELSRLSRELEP

[2] = target: Rap guanine nucleotide exchange factor 4 (Homo sapiens) (UniProt Q8WZA2); assay: Confirmatory qHTS for agonist of cAMP-regulated guanine nucleotide exchange factor 4 (EPAC2) (AID 1645884);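 further: nucleotide exchange releases bodipy-GDP from Rap1 and this lowers its fluorescence; on the % scale 0 is the no-effect control and ±100 the full control effect; nearly all actives have a fitted effect of over 65% in size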
Rap guanine nucleotide exchange factor 4 (Homo sapiens), sequence (Q8WZA2 whole entry, looked up): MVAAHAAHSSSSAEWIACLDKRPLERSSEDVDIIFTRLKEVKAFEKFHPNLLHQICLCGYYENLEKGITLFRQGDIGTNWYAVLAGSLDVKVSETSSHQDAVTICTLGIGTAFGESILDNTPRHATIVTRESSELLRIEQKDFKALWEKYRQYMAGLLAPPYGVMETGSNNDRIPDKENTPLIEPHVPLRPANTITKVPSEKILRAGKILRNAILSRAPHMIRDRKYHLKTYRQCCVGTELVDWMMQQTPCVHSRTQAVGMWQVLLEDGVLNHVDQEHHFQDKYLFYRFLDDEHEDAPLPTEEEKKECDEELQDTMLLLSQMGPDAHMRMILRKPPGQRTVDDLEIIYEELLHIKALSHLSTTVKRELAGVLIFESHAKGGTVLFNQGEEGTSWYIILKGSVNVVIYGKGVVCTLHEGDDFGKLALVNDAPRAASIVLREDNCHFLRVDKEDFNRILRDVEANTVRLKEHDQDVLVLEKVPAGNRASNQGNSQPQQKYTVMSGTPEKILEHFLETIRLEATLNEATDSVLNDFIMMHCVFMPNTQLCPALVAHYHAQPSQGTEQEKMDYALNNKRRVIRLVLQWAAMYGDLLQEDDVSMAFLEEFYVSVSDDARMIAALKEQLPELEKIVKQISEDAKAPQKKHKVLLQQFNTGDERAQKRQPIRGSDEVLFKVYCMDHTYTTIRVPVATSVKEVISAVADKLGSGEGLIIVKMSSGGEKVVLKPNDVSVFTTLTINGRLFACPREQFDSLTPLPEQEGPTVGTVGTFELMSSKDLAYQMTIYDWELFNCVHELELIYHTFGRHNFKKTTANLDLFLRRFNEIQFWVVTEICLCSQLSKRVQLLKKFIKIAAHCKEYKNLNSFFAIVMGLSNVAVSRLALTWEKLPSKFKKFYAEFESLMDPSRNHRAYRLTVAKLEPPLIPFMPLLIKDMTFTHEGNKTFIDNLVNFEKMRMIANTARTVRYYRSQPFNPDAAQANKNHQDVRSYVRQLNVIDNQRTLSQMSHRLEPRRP

[3] = target: Rap guanine nucleotide exchange factor 4 (Homo sapiens) (UniProt Q8WZA2); assay: Confirmatory qHTS for antagonist of cAMP-regulated guanine nucleotide exchange factor 4 (EPAC2) (AID 1645885); further: nearly all actives have a fitted effect of over 25% in size; on activity change, negative = inhibition: on the % scale 0 is the no-effect control and ±100 the full control effect
[4] = target: Rap guanine nucleotide exchange factor 3 (Homo sapiens) (UniProt O95398); assay: Counterscreen qHTS for antagonist of cAMP-regulated guanine nucleotide exchange factor 3 (EPAC1) (AID 1645888);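 further: fluorescence loss as bound BODIPY-GDP is released from Rap1B; % of control where 0% means no effect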
How it was run: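 Rap1B–BODIPY-GDP (250 nM) with 50 uM GDP; compounds pin-transferred to 9.74 nM–152 uM final (activator) or from 7.32 nM upwards (inhibitor). Fluorescence Ex/Em 480/540 nm read at 5 and 30 min, then after adding cAMP or buffer, at room temperature.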

CCc1ccc(C=C2SC(=S)N(CCCC(=O)Nc3ccc(C(=O)O)cc3)C2=O)cc1
inactive: Potency [1] | Potency [2] | Potency [3] | Potency [4]

Cc1[nH]n(-c2ccccc2)c(=O)c1C=Nc1ccc(S(=O)(=O)N=C(N)N)cc1
inactive: Potency [1] | Potency [2] | Potency [3] | Potency [4]

CCc1cc(C(=O)Nc2ccc(S(=O)(=O)NC3=NCCCCC3)cc2)sc1C
inactive: Potency [1] | activation [2] 5.65% [at 17.1 µM, percent relative to cAMP agonist control] | Potency [3] | activity change, negative = inhibition [4] 4.61% [at 30.8 µM]

Cc1cc(SCC(=O)N/N=C/c2ccc(O)c(O)c2)nc2ccccc12
inactive: Potency [1] | activation [2] 5.52% [at 17.1 µM, percent relative to cAMP agonist control] | Potency [3] | activity change, negative = inhibition [4] -2.02% [at 30.8 µM]

O=C(Nc1c(-c2ccc3c(c2)OCO3)[nH][nH]c1=O)c1ccccc1
inactive: Potency [1] | Potency [2] | Potency [3] | Potency [4]

Cc1cc(C)c(S(=O)(=O)/N=C2\C=C(Nc3ccc(C(=O)O)cc3)C(=O)c3ccccc32)c(C)c1
inactive: Potency [1] | Potency [2] | Potency [3] | Potency [4]

CC(NS(=O)(=O)OCC(Cl)(Cl)Cl)c1ccc(Br)cc1 (centres undefined)
inactive: Potency [1] | Potency [2] | Potency [3] | Potency [4]

CC(C)(C)NC(=O)NC(=O)CN1CCN(S(=O)(=O)c2ccc3c(c2)CCCC3)CC1
inactive: Potency [1] | activation [2] -5.51% [at 17.1 µM, percent relative to cAMP agonist control] | Potency [3] | activity change, negative = inhibition [4] -44% [at 30.8 µM]

O=C(O)c1ccc(N2C(=O)CC(SC(=NCc3ccc4c(c3)OCO4)Nc3ccc(F)cc3)C2=O)cc1 (centres undefined)
inactive: Potency [1] | Potency [2] | Potency [3] | Potency [4]

Oc1ccc2ccccc2c1/C=N/c1nc2c(s1)CCCC2
inactive: Potency [1] | Potency [2] | Potency [3] | Potency [4]

COc1ccc(C(CC(=O)c2ccc(C)cc2)C(C#N)C#N)cc1OC (centres undefined)
inactive: Potency [1] | Potency [2] | Potency [3] | Potency [4]

CCN1CCc2c(sc(NC(=O)c3cc4ccccc4cc3OC)c2C(N)=O)C1
inactive: Potency [1] | activation [2] 8.91% [at 17.1 µM, percent relative to cAMP agonist control] | Potency [3] | activity change, negative = inhibition [4] -3.83% [at 30.8 µM]

Cc1cccc(-n2ccnc2SCC(=O)Nc2ccc(F)cc2F)c1C
inactive: Potency [1] | Potency [2] | Potency [3] | Potency [4]

CCC1=Nc2cc(C(=O)NCCCOC)ccc2Sc2ccc(Br)cc21
inactive: Potency [1] | Potency [2] | Potency [3] | Potency [4]

CCCc1nc2ccc(C(=O)OC)cn2c1Cc1ccc(C)cc1
inactive: Potency [1] | Potency [2] | Potency [3] | Potency [4]

COc1ccc(C2C=C(c3ccc(Br)cc3)Nc3nnnn32)c(OC)c1 (centres undefined)
inactive: Potency [1] | Potency [2] | Potency [3] | Potency [4]
